In PubChem BioAssay AID589 (National Center for Advancing Translational Sciences (NCATS), 2007) one finds max dye-equivalent concentration data, which are given here for 77 compounds.

In all, about 59,000 compounds went through this assay and about 6,200 (11%) were called active. Not shown: some 9% with an inconclusive outcome. Cut-off read from the data, not from the text of the source: active = max dye-equivalent concentration above about 10 nM; inconclusive = mostly about 1.1 nM to 9.6 nM; inactive = weaker than that. Only a selection was taken, and actives are over-represented in it overall.

This test is described as follows: qHTS Assay for Spectroscopic Profiling in 4-MU Spectral Region. Particulars: compound autofluorescence, 340/450 nm, 4-MU equivalents; stronger effect = higher value. The gist of the method:
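Intrinsic fluorescence at 340/450 nm (ex/em) was read after 15 min at room temperature in pH 8.0, 100 mM Tris. Each compound concentration expressed as 4-MU-equivalent concentration from a six-point 4-MU standard series on each plate.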
For `Cc1ccccc1NC(=O)CNc1ccccc1N1CCCCC1`, the max dye-equivalent concentration entry was “inactive”.

Turning to `CC1CN(C2CCCCC2)c2nc3c(c(=O)n(C)c(=O)n3C)n2C1` (configuration not stated), the max dye-equivalent concentration entry is “inactive”.

For the compound `O=C(c1ccc2c(c1)C(=O)N(c1ccc(Cl)cc1)C2=O)N1CCN(c2ccccn2)CC1`, the max dye-equivalent concentration entry is “inactive”.

As to `COc1ccc(/C(O)=C2/C(=O)C(=O)N(CCCN(C)C)C2c2ccccc2)cc1OC` (configuration not stated), the max dye-equivalent concentration result was “inactive”.

Consider `COc1ccc(-n2nnnc2SCC(=O)c2ccc(OC)c(OC)c2)cc1`, for which the max dye-equivalent concentration result was “inactive”.

Regarding `CCOCCCNC(=O)c1c[nH]c2cc(C)ccc2c1=O`, the max dye-equivalent concentration result was “inactive”.

Take `Cc1cc(-n2nc(C)cc2C)n2ncc(-c3ccccc3)c2n1`: the max dye-equivalent concentration entry was “inactive”.

On to `O=C(Nc1ccncc1)c1c(F)cccc1F`, for which the max dye-equivalent concentration result is “inactive”.

As to `O=C(Nc1ccc(NC(=O)c2cccs2)cn1)c1ccco1`, the max dye-equivalent concentration result is “inactive”.

As for `O=C(OCCN1CCOCC1)C1(c2ccccc2)CCCCC1`, the max dye-equivalent concentration result was “inactive”.

For `CC(=O)N(Cc1cccs1)C1CCOC(C)(C)C1` (configuration not stated), the max dye-equivalent concentration result was “inactive”.

For the compound `CCC(Oc1ccccc1)C(=O)NCc1cccnc1` (configuration not stated), the max dye-equivalent concentration entry is “inactive”.

In the case of `C=CCn1c(CC(=O)Nc2cccc(OC)c2)nnc1SCC(=O)NC1CCCCC1`, the max dye-equivalent concentration entry is “inactive”.

`CC1(C)CC(=O)c2sc(N)nc2C1`: the max dye-equivalent concentration entry was “inactive”.

`CCSc1nc2c(c(=O)[nH]1)C(c1cccnc1)C(C(=O)OC(C)C)=C(C)N2` (configuration not stated): the max dye-equivalent concentration is 10 nM (active).

For the compound `Cc1cc(Cl)c(S(=O)(=O)NCc2cccnc2)cc1OCC(N)=O`, the max dye-equivalent concentration entry was “inactive”.

For the compound `CCN(CC)S(=O)(=O)c1cccc(C(=O)Nc2cc(C)nn2-c2nc(C)cc(C)n2)c1`, the max dye-equivalent concentration result is “inactive”.

Take `Cc1cccc(NC(=O)CSc2nnc(CCCCCNC(=O)OC(C)(C)C)o2)c1C`: the max dye-equivalent concentration entry was “inactive”.

Regarding `COc1ccc2nc(NC(=O)c3ccc(Br)s3)sc2c1`, the max dye-equivalent concentration was 460 nM (active).

In the case of `COC(=O)[C@@H]1[C@H]2C[C@H]3c4[nH]c5cc(OC)ccc5c4CCN3C[C@@H]2C[C@@H](OC(=O)c2cc(OC)c(OC)c(OC)c2)[C@@H]1OC`, the max dye-equivalent concentration entry is “inactive”.

For the compound `CC(=O)O[C@]1(C(C)=O)CC[C@@H]2[C@@H]3C=C(C)C4=CC(=O)CC[C@@]4(C)[C@H]3CC[C@]21C`, the max dye-equivalent concentration result was “inactive”.

For the compound `Fc1ccc2nc(-c3ccccc3)nc(SCc3nnc(-c4ccccc4)o3)c2c1`, the max dye-equivalent concentration is 29 nM (active).

With `CCN(CC)S(=O)(=O)c1cccc(C(=O)NCC(=O)OCC(=O)NCc2ccccc2)c1`, the max dye-equivalent concentration entry is “inactive”.

Regarding `Cc1ccc(NC(=O)CCNS(=O)(=O)c2ccc3c(c2)oc(=O)n3C)cc1C`, the max dye-equivalent concentration entry was “inactive”.

For the compound `CCC(=O)Nc1ccc(C(=O)CSc2nnc(CNc3ccc(Cl)cc3)o2)cc1OC`, the max dye-equivalent concentration result is “inactive”.

For the compound `Cc1ccc(OCCCC(=O)N2CCOCC2)c(C)c1`, the max dye-equivalent concentration entry is “inactive”.

In the case of `N#Cc1c(N)sc2c1CCN(C(=O)OCc1ccccc1)C2`, the max dye-equivalent concentration entry is “inactive”.

Consider `CCCOC(=O)Cc1c(O)c2ccccc2[nH]c1=O`, for which the max dye-equivalent concentration result is “inactive”.

With `CCOC(=O)c1cc2ccccc2nc1C`, the max dye-equivalent concentration result was “inactive”.

As to `COC(=O)Cc1nc2ccccc2[nH]1`, the max dye-equivalent concentration entry was “inactive”.

Take `Cc1ccnc(N2CCC(C(=O)NC3CCCCCC3)CC2)n1`: the max dye-equivalent concentration result was “inactive”.

As for `CCOc1cccc(NC(=O)C2CCCN(S(=O)(=O)c3ccc(OC)cc3)C2)c1` (configuration not stated), the max dye-equivalent concentration result is “inactive”.

`CC(C)Cc1nc(N2CCOCC2)c(C#N)c2c1CCC2`: the max dye-equivalent concentration is 56 nM (active).

With `COC(=O)N1CCC2(CCCN(Cc3ccccc3OC)C2)CC1`, the max dye-equivalent concentration entry is “inactive”.

On to `Nc1ccc(-c2nnc(-c3ccc(-c4ccccc4)cc3)o2)cc1`, for which the max dye-equivalent concentration was 170 nM (active).

For the compound `Cc1ccc2nc(NCCCNC(=O)c3cnccn3)c(C#N)cc2c1`, the max dye-equivalent concentration is 160 nM (active).

Turning to `CC(C)CNC(=O)C1CCCN(S(=O)(=O)c2ccc(-n3cnnn3)cc2)C1` (configuration not stated), the max dye-equivalent concentration result was “inactive”.

As for `CS(=O)(=O)N1CCC2(CC1)CN(Cc1cc(C(F)(F)F)cc(C(F)(F)F)c1)C2`, the max dye-equivalent concentration entry is “inactive”.

As for `CCC(=O)Nc1ccccc1N1CCN(S(C)(=O)=O)CC1`, the max dye-equivalent concentration entry is “inactive”.

As for `Cc1nc2cnc(N3CCN(C)CC3)nc2n(C[C@H]2CCCO2)c1=O`, the max dye-equivalent concentration was 48 nM (active).

`CCOC(=O)N1CCC(NC(=O)CN2C(=O)COc3ccc(C(C)(C)C)cc32)CC1`: the max dye-equivalent concentration entry was “inactive”.

Regarding `CCOC(=O)c1cnc(-n2nc(C)cc2C)nc1-n1nc(C)cc1C`, the max dye-equivalent concentration entry was “inactive”.

Take `CN1c2ccccc2-c2nc3ccccc3n2C1c1ccco1` (configuration not stated): the max dye-equivalent concentration was 2800 nM (active).

For the compound `Cc1cc(C)n(-c2nc(SCC(=O)N3CCCC3)c3c4c(sc3n2)CCCC4)n1`, the max dye-equivalent concentration entry is “inactive”.

Take `CC(=O)Nc1ccc(S(=O)(=O)N2CCN(CCCOc3cc(C)ccc3C)CC2)cc1`: the max dye-equivalent concentration entry was “inactive”.

For the compound `CCOC(=O)c1c(NC(=O)CCC(=O)NCc2ccco2)sc2c1CCCC2`, the max dye-equivalent concentration entry is “inactive”.

`CCN(Cc1ccncc1)C(=O)[C@@H](CO)c1ccccc1`: the max dye-equivalent concentration result is “inactive”.

Regarding `COc1ccc(C(=O)NC(=O)CSc2nnc(-c3ccco3)n2-c2ccccc2)cc1`, the max dye-equivalent concentration result was “inactive”.

Consider `COc1ccc(C[C@H](N)C(=O)N[C@@H]2[C@H](O)[C@H](n3cnc4c(N(C)C)ncnc43)O[C@@H]2CO)cc1`, for which the max dye-equivalent concentration entry was “inactive”.

For `COc1ccc(N2C(=O)c3cccc4cccc(c34)C2=O)nn1`, the max dye-equivalent concentration was 160 nM (active).

Turning to `COc1ccccc1Nc1ncc(C(C)=O)c(C)n1`, the max dye-equivalent concentration result is “inactive”.

In the case of `CCCn1c(=O)c(-c2ccccc2)c(O)c2ccccc21`, the max dye-equivalent concentration result is “inactive”.

With `COc1ccc2[nH]cc(CCNc3ncnc4ccc(-c5ccccc5CN(C)C)cc34)c2c1`, the max dye-equivalent concentration entry is “inactive”.

`Cc1ccc(S(=O)(=O)N2CCC(C(=O)N[C@@H](C)C(=O)NCc3ccccc3)CC2)cc1`: the max dye-equivalent concentration result was “inactive”.

In the case of `CCCCOc1ccc(-c2nnc(-c3ccco3)o2)cc1`, the max dye-equivalent concentration entry is “inactive”.

Take `CC(=O)Oc1ccc2c(C)c(CC(C)O)c(=O)oc2c1` (configuration not stated): the max dye-equivalent concentration is 15000 nM (active).

Consider `COc1ccc(OC)c(C2N(c3ccccn3)C(=O)C3CCCN32)c1` (configuration not stated), for which the max dye-equivalent concentration entry was “inactive”.

Turning to `COc1ccc(-c2csc(N3CCN(Cc4ccc5c(c4)OCO5)CC3)n2)cc1`, the max dye-equivalent concentration result was “inactive”.

As to `O=C(NCCCNC(=O)NC1CCCCC1)NC1CCCCC1`, the max dye-equivalent concentration entry is “inactive”.

Regarding `O=C1C(=O)N(CCN2CCOCC2)C(c2ccccn2)/C1=C(/O)c1ccc(Cl)cc1` (configuration not stated), the max dye-equivalent concentration entry is “inactive”.

In the case of `COCCCn1c2nc3ccccc3nc2c2c(=O)n(Cc3ccc(Cl)cc3)c(C)nc21`, the max dye-equivalent concentration is 320 nM (active).

Consider `Cc1ccc(NC(=O)c2nc[nH]c2C(=O)N2CCCCC2)c(C(=O)c2ccccc2)c1`, for which the max dye-equivalent concentration entry was “inactive”.

`COc1c(C(=O)N2CCCC2)ccc2ccccc12`: the max dye-equivalent concentration result is “inactive”.

Consider `O=C(Nc1ccc2c(c1)OCCO2)C1CCCN(c2ncccn2)C1` (configuration not stated), for which the max dye-equivalent concentration result is “inactive”.

Regarding `c1ccc(-n2nnnc2N2CCOCC2)cc1`, the max dye-equivalent concentration result was “inactive”.

Take `COC(=O)c1cccc(NC(=O)CSc2nc(C)cc(=O)[nH]2)c1`: the max dye-equivalent concentration entry is “inactive”.

With `COc1ccc(CCn2c(=N)c(C(=O)NCc3ccco3)cc3c(=O)n4cccc(C)c4nc32)cc1`, the max dye-equivalent concentration is 11 nM (active).

`Fc1ccc(-c2nnc3sc(-c4ccc5c(c4)OCO5)nn23)cc1`: the max dye-equivalent concentration is 26 nM (active).

In the case of `O=C(Nc1cccc(OCC(=O)N2CCOCC2)c1)C1CCCCC1`, the max dye-equivalent concentration entry is “inactive”.

As for `COc1ccccc1N(CC(=O)N1CCCCC1)S(=O)(=O)c1ccccc1`, the max dye-equivalent concentration result is “inactive”.

As for `COc1ccc(OC)c(NC(=O)CSc2nc3cccnc3n2C)c1`, the max dye-equivalent concentration result is “inactive”.

As to `COCc1nc2ccccc2n1Cc1ccccc1Br`, the max dye-equivalent concentration result is “inactive”.

On to `Cc1ccnc(SCCn2c(Br)nc3c2c(=O)[nH]c(=O)n3C)n1`, for which the max dye-equivalent concentration entry was “inactive”.

Turning to `COCC(=O)N1CCC2(CCCN(c3ccccc3)C2)CC1`, the max dye-equivalent concentration result was “inactive”.

For `N#Cc1nc(-c2ccc(OCc3ccccc3)cc2)oc1NCCCN1CCOCC1`, the max dye-equivalent concentration result is “inactive”.

As to `O=C(CC(Cc1ccccc1)C(=O)O)NCCc1ccc2c(c1)OCO2` (configuration not stated), the max dye-equivalent concentration entry is “inactive”.

Regarding `Cc1nc(NCCN)c(C#N)c2c1COC(C)(C)C2`, the max dye-equivalent concentration is 13 nM (active).
